Here are results for 37 molecules from PubChem BioAssay (Tox21).

Several values for one entry are separate records, joined by “and”; a condition that tells them apart may be missing. Equal values may be shown once. Inconclusive results are not listed. Entries that show only a call come without a potency. Some compounds were tested as several samples or in several runs, with calls that do not always agree. Activity calls are given as the source filed them. Calls follow the shape of the dose curve; as a rule, active = well fitted inhibition curve with a large enough effect in the repeat runs; inconclusive = weak or mixed curves; inactive = no such curve, though single readings can be large or run the other way.
Potency is read from the fitted curve at half-maximal effect.

A short description of the test: qHTS assay to identify small molecule antagonists of the estrogen related receptor (ERR) signaling pathway from Tox21 library (AID 1224848). Also: nearly all actives have a fitted effect of over 50% in size. Particulars: ERR reporter cell line, luciferase antagonist mode, 18 h; series mostly up to 92.4 µM. An excerpt: U.S. Tox21 Program National Center for Advancing Translational Sciences [NCATS] NIH Chemical Genomics Center [NCGC] U.S. Environmental Protection Agency [EPA] National Institutes of Environmental Health Sciences [NIEHS] National Toxicology Program [NTP] U.S. Food and Drug Administration [FDA] Tox21 Assay Overview: Estrogen related receptors (ERRs), the first orphan nuclear receptors discovered, play an important role in the control of cellular energy metabolism. ERRs are required for high-energy production in response to the environmental challenges. ERR-alpha was also identified as an adverse marker for breast cancer progression; ERR-alpha-positive tumors have a poor prognosis. To screen and to identify environmental compounds that perturb the ERR signaling pathways could provide valuable information for potential therapeutic or preventive measures in the treatment of metabolic disease. For identifying ERR antagonists, ERR cell line (provided by NTP) has been used to screen Tox21 10K library.
Tox21 Assay Protocol Summary: The ERR cells were dispensed at 2,000 cells/5 ul/well in 1536-well white plates using a Multidrop dispenser. After the assay plates were incubated at a 37 C/5% CO2 incubator for 6 hours, 23 nL of compounds dissolved in DMSO, positive and negative controls or DMSO only was transferred to the assay plate by a pin tool. The plates were incubated at 37 C for 18 hours. 4 ul/well of One-Glo reagent was added into the assay plates using a Flying Reagent Dispenser. After 30-minute incubation at room temperature, the luminescence intensity in the plates was measured using a ViewLux plate reader.
In general terms: qHTS replaces the single test concentration by a dilution series.
Regarding `O=C(O)c1ccccc1C(c1ccc(O)cc1)c1ccc(O)cc1`, the Potency result was “inactive”.

Turning to `Fc1ccc(Br)cc1`, the Potency entry is “inactive”.

For the molecule `O=C(O)CCCC[C@@H]1SC[C@@H]2NC(=O)N[C@@H]21`, the Potency result is “inactive”.

Consider `CCc1cccc(C)c1N`, for which the Potency entry is “inactive”.

`CCCCCCCCCCCCc1ccccc1`: the Potency result is “inactive”.

Turning to `Cc1cccc(O)c1`, the Potency result is “inactive”.

Consider `Nc1cc([N+](=O)[O-])ccc1O`, for which the Potency entry was “inactive”.

For `COc1ccc(Nc2ccccc2)c(C)c1`, the Potency entry is “inactive”.

Take `OCCOCCOCCO`: the Potency result is “inactive”.

Regarding `CCC(O)OCCCOC` (configuration not stated), the Potency entry is “inactive”.

In the case of `C[C@H]1C[C@@H]2[C@H]([C@@H](O)C[C@@]3(C)[C@H]2CC[C@]3(O)C(=O)CO)[C@@]2(C)C=CC(=O)C=C12`, the Potency result is “inactive”.

Take `O=C(CC(C(=O)OC1CCCCC1)S(=O)(=O)O)OC1CCCCC1` (configuration not stated): the Potency entry was “inactive”.

`OC[C@H]1O[C@@](CO)(O[C@H]2O[C@H](CO)[C@@H](O)[C@H](O)[C@H]2O)[C@@H](O)[C@@H]1O`: the Potency result was “inactive”.

On to `CSCCC=O`, for which the Potency result was “inactive”.

For `CCC(O)OC(O)CC` (configuration not stated), the Potency result was “inactive”.

Turning to `CCCCCCCCCCCCCCCO`, the Potency result was “inactive”.

For `CN(C)CCOCCN(C)C`, the Potency entry was “inactive”.

On to `Nc1ccccc1[N+](=O)[O-]`, for which the Potency result was “inactive”.

With `CC[C@H](C)C(=O)O[C@H]1C[C@@H](C)C=C2C=C[C@H](C)[C@H](CC[C@@H]3C[C@@H](O)CC(=O)O3)[C@H]21`, the Potency entry is “inactive”.

On to `OCC(CO)(CBr)CBr`, for which the Potency result is “inactive”.

Take `O=P(OC(CCl)CCl)(OC(CCl)CCl)OC(CCl)CCl`: the Potency was 48.3 µM (active) and 54.5 µM (active).

Turning to `COCCCOc1ccnc(CS(=O)c2nc3ccccc3[nH]2)c1C` (configuration not stated), the Potency result is “inactive”.

Take `CCCCC(CC)COC(=O)CS` (configuration not stated): the Potency entry was “inactive”.

Consider `CN(C)CCCN`, for which the Potency result is “inactive”.

As to `CC(C)(N)CO`, the Potency entry is “inactive”.

Turning to `CC(=O)CC(=O)Nc1ccccc1C`, the Potency result is “inactive”.

For `ON=C1CCCCC1`, the Potency entry was “inactive”.

For the molecule `COS(C)(=O)=O`, the Potency result is “inactive”.

`CC1=C(C)S(=O)(=O)CCS1(=O)=O`: the Potency result was “inactive”.

As for `c1ccc2c(c1)ccc1ccccc12`, the Potency was 47.2 µM (active) and 24.3 µM (active).

With `C=C(C)C(=O)O[C@H]1C[C@@H]2CC[C@@]1(C)C2(C)C`, the Potency was 4.83 µM (active) and inactive.

Consider `O=C(Oc1ccccc1)c1ccccc1`, for which the Potency result is “inactive”.

For `CC(C)CC(=O)CC(C)C`, the Potency result was “inactive”.

In the case of `O=c1[nH]nnc2ccccc12`, the Potency entry was “inactive”.

Consider `Cc1cccnc1`, for which the Potency result was “inactive”.

As to `N[C@@H](Cc1cc(I)c(Oc2cc(I)c(O)c(I)c2)c(I)c1)C(=O)O`, the Potency result was “inactive”.

On to `CCCCC(CC)COC(=O)C(C#N)=C(c1ccccc1)c1ccccc1` (configuration not stated), for which the Potency was 23.7 µM (active).
